tim10-1 inh: growth inhibitors of tim10-1 mutant yeast | S. cerevisiae tim10-1 ts strain growth, BacTiter-Glo, 24 h | inhibition, % at 20 µM | 330,000 tested, 2.2% active | AID 463190;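 active = inhibition of at least 40%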;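 also: mutant grown at 25 °C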
PfHsp90 yeast 2: growth inhibition of yeast expressing Plasmodium Hsp90. S. cerevisiae expressing PfHsp90, BacTiter-Glo ATP, 48 h; yeast lacking PDR1 and PDR3 efflux regulators. inhibition, % at 9.4 µM. 310,000 tested, 0.32% active;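 active = every replicate shows inhibition above about 80%, whatever the replicate mean, limit read from the data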
NLRP3 yeast inh: NALP3 inhibition in yeast. Yeast reconstituted NLRP3/ASC/caspase-1, beta-gal luminescence, 24 h. inhibition, % at 10 µM. 330,000 tested, 0.39% active. AID 2825;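 active = inhibition of 50% or more; inactive = inhibition below 50%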
TIM10 inh: inhibits growth of TIM10 yeast strain. 330,000 tested, 1.4% active. inhibition, % at 10 µM. S. cerevisiae TIM10 strain growth, BacTiter-Glo luminescence, 24 h;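 active = inhibition of 40% or more at the single tested concentration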;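 also: wild-type TIM10 isogenic control strain grown at permissive 25 °C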
tim23-1 inh: inhibits growth of tim23-1 mutant yeast; S. cerevisiae tim23-1 growth, BacTiter-Glo luminescence, 24 h; 330,000 tested, 1.3% active; inhibition, % at 20 µM;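 active = growth inhibition of the mutant yeast at or above 50%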;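 also: temperature-sensitive mutant grown at 25 °C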
tim10-1 confirm: tim10-1 yeast growth inhibition, confirmed; inhibition, % at 20 µM; shares compounds with tim10-1 inh; S. cerevisiae tim10-1 ts strain growth, BacTiter-Glo, 24 h; 7,400 tested, 56% active;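 active = inhibition of yeast growth at or above a set limit in either of two repeat tests at 20 µM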;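 also: tim10-1 mutant grown at permissive 25 °C to find synthetic lethal compounds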
A number is an active result; – = inactive; · = no result given. Only some compounds are listed: those with a hit (about 3.7% of all), similar ones and a draw of the others.

SMILES	tim10-1 inh	PfHsp90 yeast 2	NLRP3 yeast inh	TIM10 inh	tim23-1 inh	tim10-1 confirm
O=C(Nc1cccc(Cl)c1)c1csc(-c2ccccc2)n1	44	–	–	–	–	–
CCCCN(C(=O)C1=COCCO1)c1c(N)n(Cc2ccccc2)c(=O)[nH]c1=O	43	–	–	–	–	–
CC(C)N1CCc2c(sc(NC(=O)c3ccc4ccccc4c3)c2C(N)=O)C1	–	–	–	–	–	·
Cc1ccccc1CSCCNC(=S)Nc1ccccc1	45	–	–	–	–	–
CCN(CC)CCN(C)C1CCC(c2ccccc2)CC1 (stereo not given)	·	–	·	·	·	·
COCCNC(=O)c1oc2ccc3c(c2c1C)C(O)CC(C)(C)O3 (stereo not given)	–	–	–	–	–	·
COc1ccc(C(=O)NCCC2=CCCCC2)cc1OC1CCN(C(C)C)CC1	–	–	–	–	–	·
CCC(C)NC(=O)c1cc2c(=O)n3ccccc3nc2s1 (stereo not given)	–	–	–	–	–	·
CN(Cc1ccccc1)Cc1nc2c(c(=O)n(C)c(=O)n2C)n1Cc1ccc(Cl)cc1	40.3	–	–	–	–	–
OC(CN1C2=NCCCN2c2ccccc21)c1ccc2c(c1)OCO2 (stereo not given)	–	–	–	–	–	·
Nc1ccc2c(c1)C(=NO)c1cc([N+](=O)[O-])ccc1-2	·	–	·	·	·	·
O=c1c2ccccc2sc2nc(C3CCCCC3)n(Cc3ccco3)c(=O)c12	·	–	·	·	·	·
O=C(CSc1n[nH]c(-c2ccco2)n1)N1c2ccccc2Sc2ccccc21	46	·	–	–	–	–
O=C(Nc1ccccc1)ON=C1CCCC1	–	–	–	–	–	·
CCOC(=O)c1cn[nH]c1NC(=S)Nc1ccc(Cl)cc1	41	·	–	–	–	–
CC(C)c1ccc(NC(=O)CCCN2C(=S)NC(C)(C)CC2C)cc1 (stereo not given)	43	·	–	–	–	–
Cc1nnsc1S(=O)c1ccc(Cl)cc1 (stereo not given)	–	–	–	–	–	·
N#C/C(=C\c1ccc(O)c(Br)c1)C(=O)NCc1ccccc1	47	–	–	–	–	–
Cn1c(NCc2cc(Br)ccc2O)nc2ccccc21	–	·	–	–	–	·
O=C(NCCCCCCCN1CCCCCCC1)C(C1CCCCC1)C1CCCCC1	·	–	·	·	·	·
c1ccc(-c2cc3n(c2)CCc2ccccc2-3)cc1	42	–	–	–	–	–
Cc1onc(-c2c(F)cccc2Cl)c1C(=O)NC(=S)NCc1cccnc1	–	–	–	–	–	·
Cc1c(C(=O)N2CCN(Cc3ccc4c(c3)OCO4)CC2)sc2ncnc(N3CCN(c4ccccc4)CC3)c12	47.9	–	–	–	–	–
FC(F)(F)c1ccc(N2CCN(c3cc(-c4ccccc4)nc4ncnn34)CC2)nc1	45	–	–	–	–	–
Cc1c(Cl)cccc1NC(=O)C1CC2CCC1C2 (stereo not given)	–	·	–	–	–	·
SMILES	tim10-1 inh	PfHsp90 yeast 2	NLRP3 yeast inh	TIM10 inh	tim23-1 inh	tim10-1 confirm
COc1ccc2cc3cc(C(=O)N(C)C4CCCCC4)oc3nc2c1	45	–	–	–	–	–
CC(C)(C)c1ccc(-c2csc(NNC3=NCCCCC3)n2)cc1	45	–	–	–	–	–
O=C(NNC(=O)c1cc(Cl)nc2ccccc12)c1ccccc1F	–	–	–	–	–	·
O=C(CSc1n[nH]c(-c2ccccc2O)n1)N1CCCc2ccccc21	44.5	–	–	–	–	–
CC(=O)N1N=C(c2cccc([N+](=O)[O-])c2)OC1c1cccc(Br)c1 (stereo not given)	44.9	–	–	–	–	–
NC(=O)CCS(=O)(=O)c1ccc(Cl)cc1	–	–	–	–	–	·
Cn1cnc([N+](=O)[O-])c1S(=O)(=O)c1cccc(Cl)c1	–	–	–	–	–	·
FC(F)(F)c1cnc(NNC(=S)Nc2ccc(Cl)cc2)c(Cl)c1	–	–	–	–	–	·
O=C(O)c1ccc(CSc2nc3ccc(N4C(=O)C5C6C=CC(C6)C5C4=O)cc3s2)cc1 (stereo not given)	52	–	–	–	–	–
c1ccc(-c2nnn(C34CC5CC(CC(C5)C3)C4)n2)cc1	47	–	–	–	–	–
O=C(NCc1nnnn1-c1ccc(F)cc1)c1ccc([N+](=O)[O-])o1	–	·	–	–	–	·
CC(C)COC(=O)Cn1cnc2ccc(Br)cc2c1=O	–	–	–	–	–	·
Cc1ccc(NC(=O)CN2CCN(C)CC2)cc1S(=O)(=O)N1CCOCC1	–	–	–	–	–	·
COc1cc(C(=O)NCC2CCCO2)ccc1OCc1ccc(Cl)cc1Cl (stereo not given)	43	–	–	–	–	30
Cc1c(OC(C)C(=O)N2C[C@H]3C[C@@H](C2)c2cccc(=O)n2C3)ccc2c3c(c(=O)oc12)CCC3 (stereo not given in full)	–	–	–	–	–	·
CCC(=O)N1CCc2cc(S(=O)(=O)N3CCN(c4ccccc4)CC3)ccc21	–	–	–	–	–	·
Cc1ccn2cc(-c3cccc(S(=O)(=O)N4CC(C)OC(C)C4)c3)nc2c1 (stereo not given)	41	–	–	–	–	–
COc1ccc(C(CNC(=O)c2oc3cc(Br)ccc3c2C)N2CCCCC2)cc1 (stereo not given)	42	–	–	–	–	–
COc1ccc(-n2c(C)nc3c(cnn3-c3ccc(Cl)cc3)c2=O)cc1	41	–	–	–	–	–
COc1ccc(N/C(C)=C/C(=S)Nc2ccccc2)cc1	41	–	–	–	–	–
COc1ccc(CNc2ncnc3cc(Cl)ccc23)cc1OC	·	–	·	·	·	·
COc1ccc(/C=N/c2c(-c3ccc(OC)cc3)nc3n2CCS3)cc1	40	–	–	–	–	–
Cc1ccc(Cl)c(OCC(=O)NC2CCN(Cc3ccccc3)CC2)c1	68	·	–	–	–	–
CC(C)(C)n1nnnc1C(c1ccccn1)N(Cc1ccccc1)Cc1ccc(Cl)cc1 (stereo not given)	50	–	–	–	–	31
CC(C)(C)[C@@H]1C=C(C(=O)NCc2ccccc2)O[C@H](OCc2ccc(CO)cc2)C1	–	–	–	–	–	·
Cc1cc(/C=C2\SC(=S)N(C)C2=O)c(C)n1-c1ccccc1O	–	–	–	–	–	·
CCOc1ccc2nc(SC3CC(=O)N(c4ccccc4)C3=O)sc2c1 (stereo not given)	–	–	–	–	–	·
CNCCOc1ccccc1OC(C)C	–	–	–	–	–	·
COc1ccccc1N/C(=N/S(=O)(=O)c1ccc(Cl)cc1)c1ccccc1	41	–	–	–	–	–
Cc1ccc2[nH]c(C)c(/C=C/c3cc[n+](C)cc3)c2c1	51.4	–	–	–	–	–
